# Screening results (PubChem)
# An excerpt weighted towards active compounds, which were near 18% of everything screened.
# GCN5L2 inh: qHTS Assay for Inhibitors of GCN5L2; Histone acetyltransferase KAT2A (Homo sapiens), Q92830; GCN5L2 HAT assay, ThioGlo1 CoA-SH fluorescence; Potency, µM (titrated, usually from 58.9 µM), for inactives: at the highest dose activity change, negative = inhibition, most hits filed as inhibitors; 390,000 tested, 0.21% active; AID 504327, 2011
# Target sequence (Q92830 whole entry, looked up): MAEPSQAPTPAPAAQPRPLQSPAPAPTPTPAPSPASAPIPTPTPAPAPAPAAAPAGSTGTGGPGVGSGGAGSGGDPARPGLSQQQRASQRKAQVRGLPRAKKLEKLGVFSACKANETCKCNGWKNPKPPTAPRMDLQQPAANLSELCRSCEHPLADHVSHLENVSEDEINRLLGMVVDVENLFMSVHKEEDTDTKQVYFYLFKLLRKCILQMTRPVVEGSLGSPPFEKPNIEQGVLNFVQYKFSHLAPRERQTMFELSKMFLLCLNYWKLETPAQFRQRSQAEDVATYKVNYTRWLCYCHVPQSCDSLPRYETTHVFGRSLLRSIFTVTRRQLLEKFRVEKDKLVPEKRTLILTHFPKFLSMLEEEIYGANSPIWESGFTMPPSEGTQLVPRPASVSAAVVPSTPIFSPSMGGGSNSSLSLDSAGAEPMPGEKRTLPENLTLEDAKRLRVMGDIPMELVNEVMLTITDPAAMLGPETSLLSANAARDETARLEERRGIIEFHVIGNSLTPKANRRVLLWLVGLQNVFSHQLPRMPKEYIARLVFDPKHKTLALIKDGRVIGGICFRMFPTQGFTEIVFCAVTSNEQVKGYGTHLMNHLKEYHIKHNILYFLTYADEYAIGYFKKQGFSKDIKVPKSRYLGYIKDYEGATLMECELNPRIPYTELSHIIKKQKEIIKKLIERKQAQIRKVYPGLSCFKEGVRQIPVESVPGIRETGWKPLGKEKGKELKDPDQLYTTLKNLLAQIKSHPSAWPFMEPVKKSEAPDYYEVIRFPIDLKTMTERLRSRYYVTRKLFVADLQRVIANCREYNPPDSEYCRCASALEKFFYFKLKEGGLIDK
#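 Enzyme at 20nM final was mixed with library compounds for 15 min at room temperature. Peptide H3(1-25) at 75uM, acetyl-CoA at 70uM and ThioGlo1 at 50uM were then added. Plates were read immediately and after 20 min (Ex340nm/Em540nm).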
# TDP1 cell noCPT: qHTS for Inhibitors of human tyrosyl-DNA phosphodiesterase 1 (TDP1): qHTS in cells in absence of CPT; DT40 Tdp1-/- hTDP1 cells, no CPT, ATP luminescence, 48 h; Potency, µM (highest dose often 46.2 µM), without a hit: top-dose activity change, negative = growth inhibition, actives largely listed as inhibitors; 420,000 tested, 15% active; AID 686978, 2013; further: nearly all actives have a fitted effect of over 55% in size
#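 Seeded 400 DT40-hTDP1 cells/well (vehicle DMSO, no 20 nM CPT); pinned compounds; ≥48 hr at 37 °C; CellTiter-Glo luminescence as viability measure.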
# PLK1 PBD inh: qHTS for Inhibitors of PLK1-PDB (polo-like kinase 1 - polo-box domain): Primary Screen; Serine/threonine-protein kinase PLK1 (Homo sapiens), P53350; Plk1 PBD binding of FITC phosphopeptide, fluorescence polarization; Potency, µM, inactives show max response, negative = inhibition, most hits filed as inhibitors; 360,000 tested, 2.8% active; AID 720504, 2013; further: series mostly up to about 57 µM; nearly all actives have a fitted effect of over 65% in size
# VDR inhibitor: Inhibitors of the vitamin D receptor (VDR): qHTS; Potency, µM, inactives show max response, negative = inhibition, actives largely listed as inhibitors; 400,000 tested, 0.93% active; Vitamin D3 receptor (Homo sapiens), P11473; VDR-SRC2-3 peptide fluorescence polarization, 2 h
#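 Reagent solutions, kept cold and dark, are dispensed first; compounds are then pinned in at 23 nl, plates briefly spun, and incubated 2 h at ambient temperature. Inhibition of VDR–SRC2-3 peptide binding is read by fluorescence polarization.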
# TDP1 block: qHTS Assay for Inhibitors of Tyrosyl-DNA Phosphodiesterase (TDP1); Tyrosyl-DNA phosphodiesterase 1 (Homo sapiens), Q9NUW8; recombinant TDP1, AlphaScreen DNA substrate cleavage; Potency, µM (highest dose often 130 µM), inactives show top-dose activity change, negative = inhibition, hits mostly inhibitors; 350,000 tested, 0.28% active; further: nearly all actives have a fitted effect of over 40% in size
#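 Compounds were preincubated with Tdp1 (1 nM final) for 15 min at room temperature before substrate (15 nM final) started a 5 min reaction; beads (10 ug/ml final) were then added for 10 min before AlphaScreen detection.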
# TDP1 cell CPT: qHTS for Inhibitors of human tyrosyl-DNA phosphodiesterase 1 (TDP1): qHTS in cells in presence of CPT | chicken DT40 Tdp1-/-;hTDP1 cells + 20 nM CPT, ATP luminescence, 48 h | Potency, µM (series often up to 46.2 µM), for inactives: at the highest dose activity change, negative = growth inhibition, actives largely listed as inhibitors | 420,000 tested, 12% active | AID 686979, 2013; further: nearly all actives have a fitted effect of over 55% in size
#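 Chicken DT40 Tdp1-/- cells stably complemented with human TDP1 were seeded at 400 cells/well in medium containing 20 nM camptothecin, exposed to pin-transferred compounds, and grown at 37 °C for at least 48 hr. Viability was read as ATP luminescence.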
# Starred values were filed as active, the others as inactive; ? = inconclusive; . = not tested or not shown; [ ] = dose if it differs, or a comment. The call rests on the fitted dose curve; in most records, active means well fitted curve in the direction sought with a large enough effect; inconclusive means small, poorly fitted or top-dose-only effect, or another doubt; inactive means no such curve, though single readings can be large; an effect the other way counts as inactive or inconclusive. On the % scale 0 is the no-effect control and ±100 the full control effect; potency means the concentration at half of the fitted maximal effect.
SMILES,GCN5L2 inh,TDP1 cell noCPT,PLK1 PBD inh,VDR inhibitor,TDP1 block,TDP1 cell CPT
COc1cc(/C=C2/SC(=S)N(CCC(=O)N3CCN(C)CC3)C2=O)cc(OC)c1OC,.,23µM*,1%,.,.,?
CCOC(=O)c1[nH]c(C)c(CCC(=O)Nc2ccccc2C(=O)OC)c1C,-15%,16µM*,.,5%,11%,13µM*
CCc1ccc(NC(=O)CCc2ccc(CC)o2)cc1,-17%,-13%,3%,-13%,.,-12%
Cc1ccc(C(=O)Nc2nnc(S(=O)(=O)N3CCC(C)CC3)s2)cc1,1%,4%,-10%,14%,4%,-7%
COc1cc(C(=O)N2CCN(c3ccccc3)CC2)c([N+](=O)[O-])cc1OC,2%,5%,2%,0%,0%,-10%
COc1ccc(C(=O)NCC(c2cccnc2)N2CCN(c3ccccc3F)CC2)cc1OC (stereo not given),1%,?,.,8%,3%,?
COC(=O)c1cc2sc(C)cc2n1Cc1cccc(OC)c1,-6%,23µM*,.,-16%,-3%,?
CCOc1ccc2nc(N/C(N)=N/C(=S)Nc3cccc(OC)c3)nc(C)c2c1,0%,?,-8%,-9%,10%,?
Cc1ccc(S(=O)(=O)N2CCCCC2)cc1NCC(=O)Nc1ccc(Br)cc1F,.,3.7µM*,4%,.,.,4.6µM*
CSc1ccc(CCNS(=O)(=O)c2c(C)[nH]c(C)c2C(=O)N2CCCCC2)cc1,-5%,?,-5%,12%,5%,?
COc1ccc(CC(=O)NCCc2csc3nc(-c4ccccc4F)nn23)cc1,1%,-20%,.,-7%,7%,?
Cn1nccc1C(=O)N1CCc2c([nH]c3ccccc23)C1c1ccc(F)cc1 (stereo not given),-18%,-7%,-15%,-22%,7%,-14%
COCCNC(=S)N1CCN(c2nc(-c3cccc(OC)c3)cs2)CC1,-3%,?,0%,-8%,.,?
CCOc1ccc(-c2cc(C(=O)NCc3cc(OC)cc(OC)c3)[nH]n2)c(C)c1,.,?,-2%,.,.,21µM*
CCC(CC)CN1C(N(C)C)=NC[C@@H]1CC(C)C,2%,18µM*,-6%,-11%,-10%,16µM*
CCOC(=O)N1CCN(C(=O)c2ccc3c(=O)n(CCc4ccccc4)c(=O)[nH]c3c2)CC1,-1%,-26%,-5%,6%,-6%,?
COc1ccc2c(c1)CCC1C2CC[C@@]2(C)C1CC[C@@H]2NCCCCCCN1C(=O)CCC1=O (stereo not given in full),-5%,.,.,5%,.,.
CCCC1CCc2c(sc(NC(=O)OCC)c2C#N)C1 (stereo not given),-9%,23µM*,-1%,7%,6%,15µM*
O=[N+]([O-])c1ccc(Nc2nc(N/N=C\c3ccc4c(c3)OCO4)nc(N3CCCCC3)n2)cc1,-4%,16µM*,-20%,5%,9%,21µM*
Cc1ccc(C2=NN(C(=O)CNCCO)C(c3cccs3)C2)cc1 (stereo not given),-2%,?,4%,4%,5%,?
CCn1c(NC(=O)c2ccc(C)cc2)c2ccccc2nc1=O,-28%,-20%,-10%,-4%,-1%,-6%
Cc1ccc(Sc2c([N+](=O)[O-])ncn2C)cc1,-6%,?,-12%,6%,2%,21µM*
Cc1ccc(CCNC(=O)C(NS(=O)(=O)c2ccc3c(c2)oc(=O)n3C)C(C)C)cc1 (stereo not given),-3%,-4%,.,8%,-5%,2%
Cc1cccc(NC(=O)NCC(c2ccco2)N2CCCCC2)c1 (stereo not given),-2%,-13%,4%,6%,-2%,-12%
CCOC(=O)C1(S(=O)(=O)c2ccccc2)CCN(Cc2ccc(Cl)cc2)CC1,-7%,?,-3%,-4%,5%,?
SMILES,GCN5L2 inh,TDP1 cell noCPT,PLK1 PBD inh,VDR inhibitor,TDP1 block,TDP1 cell CPT
CCOC(=O)c1c(NC(=O)CSc2nc3ccccc3[nH]2)sc2c1CC(C)(C)NC2(C)C,-8%,?,-3%,-2%,.,?
COC(=O)c1ccc(NC(=O)CCn2cccn2)cc1,-3%,-5%,.,-2%,-1%,7%
N#Cc1cc2ccc(N3CCOCC3)cc2cc1C#N,-1%,12µM*,-1%,-7%,2%,7.3µM*
CN[C@H]1C[C@H]2c3[nH]c4ccc(-c5cccc(C)c5)cc4c3CCN2C[C@H]1[C@H](C)O,.,12µM*,-7%,.,.,7.3µM*
CCOC(=O)c1ccc(NC(=O)Cn2c(-c3nonc3N)nc3ccccc32)cc1,-5%,?,21µM*,?,3%,16µM*
CCOc1ccc(S(=O)(=O)n2cnc3cc(C)c(C)cc32)cc1,-12%,8.2µM*,-6%,1%,6%,?
CCCCN1CCc2c([nH]c3ccccc23)C1=O,-22%,-4%,0%,18%,-5%,-1%
O=C(Oc1cc(-c2ccccc2)no1)c1ccc(Cl)cc1,-3%[0.501 µM],?,24µM*,6%,-1%,?
O=C1CCC/C=C\C[C@@H](CC(=O)N(CCO)Cc2ccccc2)C(=O)N[C@H](Cc2c[nH]c3ccccc23)CO1,-4%,16µM*,-11%,2%,5%,?
CCOc1cc(C2C(C(N)=O)=C(C)Nc3ncnn32)cc(Br)c1O (stereo not given),1%,5%,.,14%,3%,3%
O=C(NCCC1=CCCCC1)C(=O)NCC(c1ccco1)N1CCN(c2ccccc2)CC1 (stereo not given),-3%,9.2µM*,6%,-10%,2%,12µM*
CCc1nc2ccccc2n1CCc1ccccc1,-7%,?,-15%,1%,4%,-29%
O=C(OCc1ccccc1)N1CCC2CC1c1cc(-c3ccc(F)cc3)ccc12 (stereo not given),.,?,-1%,-9%,.,?
CCOc1cc(N2CCOCC2)c(OCC)cc1NC(=O)CCS(=O)(=O)c1ccc(Cl)cc1,-2%,1.8µM*,?,-1%,4%,4.1µM*
COc1ccc(CCNC(=O)CSCc2ccc(Cl)cc2)cc1OC,-1%,?,-5%,11%,0%,?
